Results from article PMC4552634, “A New Set of Chemical Starting Points with Plasmodium falciparum Transmission-Blocking Potential for Antimalarial Drug Discovery” (PLoS ONE, 2015).
In all, about 13,000 compounds went through this assay and about 3,200 (25%) showed an effect of 50% or more. This is one part of the list.

The compounds below were run on P. falciparum stage V gametocytes. Details: 48 h, 5 µM; inhibitor.
Parameters: BacTiter-Glo ATP luminescence viability of purified stage V gametocytes in 384-well plates, per cent inhibition versus DMSO

Row | SMILES | % Inhibition [%]
1 | Cc1[nH]c(C)c(-c2ccc(CCc3ccc(N)cc3)cc2)c(=O)c1Cl [TCMDC-135678] | 70.67
2 | COc1ccc2nc(C)cc(Nc3ccc(Cl)c(Cl)c3)c2c1 [TCMDC-124166] | 19.57
3 | CN(C)CCOc1ccc(-n2c(-c3nonc3N)nc3cncc(-c4ccc(F)cc4)c32)cc1 [TCMDC-134178] | -7.095
4 | CCOc1c(Cl)cc(Cl)cc1CNCCCNc1nc2ccccc2[nH]1 [TCMDC-140104] | 21.3
5 | CCn1ccc2c(N3CCCS3(=O)=O)cc(C(=O)N[C@@H](Cc3ccccc3)[C@H](O)CNC(C)(C)c3cccc(OC)c3)cc21 [TCMDC-134672] | 43.65
6 | Cc1noc(C)c1-c1ccc(C(=C2CCCCCC2)c2ccc(O)cc2)cc1 [TCMDC-135873] | -11.65
7 | CCOc1ccc2nc(C)cc(NN=Cc3ccccc3[N+](=O)[O-])c2c1 [TCMDC-142048] | 91.47
8 | CCOc1cc(CC)ccc1C1CCN(CCN2CCC(CNC(=O)c3ccc(-c4ccc(C#N)cc4)cc3)CC2)CC1 [TCMDC-138847] | 107.7
9 | O=C(/C=C/c1ccc(C(F)(F)F)cc1)N1CCC(CCN2CCC(c3c[nH]c4ccccc34)CC2)CC1 [TCMDC-139761] | 107.6
10 | Cc1ccc(NC(=O)Nc2ccc(Cn3ncc(N4CCCNCC4)c(Cl)c3=O)cc2)cc1 [TCMDC-133332] | 5.468
11 | COc1cc(NC(=O)Nc2ccnc3ccccc23)cc(OC)c1 [TCMDC-139446] | 84.12
12 | O=c1[nH]nc(-c2ccc(N3CCCC3)c([N+](=O)[O-])c2)c2ccccc12 [TCMDC-123666] | 91.56
13 | Cc1cccc2[nH]c(-c3ccc(-c4cccc(NC(=O)Nc5ccsc5)c4)cc3)nc12 [TCMDC-133217] | -11.37
14 | CC(C)N1CCN(c2ccc(OCCCCN3CCN(c4cccc(Cl)c4Cl)CC3)c(C(F)(F)F)c2)CC1 [TCMDC-136646] | -6.976
15 | COc1c(CCNCCCCNCCc2cc(Cl)c3ccccc3c2OC)cc(Cl)c2ccccc12 [TCMDC-137869] | 105.2
16 | COc1cc(NC(=O)CCCN2CCN(c3cccc(Cl)c3Cl)CC2)ccc1N1CCN(C(C)C)CC1 [TCMDC-136697] | 87.5
17 | CCCC(C)Nc1nc(C)cc(N[C@@H](Cc2ccccc2)C(=O)NCCc2ccccc2)n1 (some centres unmarked) [TCMDC-134766] | 6.892
18 | C=CCNC(CCCCC)c1ccc(OCCOc2ccc(C(CCCCC)NCC=C)cc2)cc1 (centres unmarked) [TCMDC-137483] | 106.6
19 | N#Cc1cccc(C(=O)N2CCOC(CCN3CCC(c4ccccc4)CC3)(c3ccc(Cl)c(Cl)c3)C2)c1 (stereo not drawn) [TCMDC-135335] | 20.78
20 | Cc1nc(-c2nc(NCc3ccc4c(c3)OCO4)ncc2-c2ccsc2)sc1C [TCMDC-125358] | 15.74
21 | Cc1cc(C2NC(=O)c3ccccc3N2)c(C)n1-c1ccc2c(c1)OCO2 (centres unmarked) [TCMDC-125051] | 5.355
22 | CC(CNc1ccnc(Nc2ccc3[nH]c(=O)[nH]c3c2)n1)c1ccccc1 (stereo not drawn) [TCMDC-136806] | -16.39
23 | O=C(/C=C/c1ccc(Cl)c(Cl)c1)NCCCCCN1CCCN(C(=O)Nc2ccc(F)c(F)c2)CC1 [TCMDC-135750] | -25.07

Row | SMILES | % Inhibition [%]
24 | COc1ccc(-c2cnc3ccc(NCCCO)nn23)cc1OC [TCMDC-136683] | 53.42
25 | CC(C)Cn1ccc2c3c(N)nc(N)nc3ccc21 [TCMDC-137997] | 21
26 | CN1CCC(NCc2ccc(-c3cccc(S(=O)(=O)NCCc4ccccn4)c3)cc2)CC1 [TCMDC-132239] | 62.99
27 | O=C(/C=C/c1ccc(Cl)c(Cl)c1)Nc1cccc(CN2CCC(c3c[nH]c4ccc(O)cc34)CC2)c1 [TCMDC-139634] | -96.41
28 | O=c1cc(NCCCNCc2ccc3c(c2)OC(F)(F)O3)[nH]c2ccccc12 [TCMDC-139426] | -44.23
29 | CCCc1cc(O)c2c3c(c(=O)oc2c1)CN(C)CC3 [TCMDC-124226] | -5.24
30 | O=C(Cc1ccc(Cl)cc1)NC1CCN(c2ccnc3cc(Cl)ccc23)C1 (stereo not drawn) [TCMDC-133399] | -11.42
31 | O=C(Cn1c(CCc2cccc(F)c2F)cc(=O)c2ccccc21)N(CCN1CCCC1)Cc1ccc(-c2ccc(C(F)(F)F)cc2)cc1 [TCMDC-141120] | -20.2
32 | O=C(NCCN1CCCC1)c1cccc(-c2ccc(-c3nc4ccccc4[nH]3)cc2)c1 [TCMDC-132324] | -2.761
33 | C[C@H]1CN(Cc2cccc(-c3cc(CNC(=O)c4cccc(CC5CCN(C)CC5)c4)ccc3F)c2)CCN1C [TCMDC-136349] | 103.8
34 | COc1c(O)cc2oc(-c3ccc(O)cc3)cc(=O)c2c1O [TCMDC-123942] | 46.88
35 | COc1ccc(NC(=O)Nc2ccc(-c3ccccc3)cc2Cl)cc1N1CCN(C)CC1 [TCMDC-139137] | -40.38
36 | CCc1cn2c3c(cc(C(=O)N[C@@H](Cc4ccccc4)[C@H](O)CNC4CCC4)cc13)N(C)S(=O)(=O)CC2 [TCMDC-135674] | 32.1
37 | O=C(/C=C/c1cccc2ccccc12)NCCCCCN1CCC(c2c[nH]c3ccccc23)CC1 [TCMDC-139208] | 101.3
38 | O=C(Nc1ccc(-c2ccc(-c3nc4cc(C(F)(F)F)ccc4[nH]3)s2)cc1)c1ccoc1 [TCMDC-136842] | -23.12
39 | CCOc1ccc(OCC)c(N2CCN(CCCCNC(=O)c3ccc(NC(=O)c4ccc(Cl)cc4)cc3)CC2)c1 [TCMDC-138224] | -9.659
40 | C=C(C)CSc1nc2c(c(=O)n1Cc1ccco1)C1(CCCCC1)Cc1ccccc1-2 [TCMDC-123895] | 6.726
41 | CN1CC[C@@H](Oc2cc(Nc3nc(-c4ccc(C#N)cc4)cs3)ccc2Cl)C1 [TCMDC-136291] | 12.39
42 | CC(C)(C)OC(=O)N1CCN(c2ccccc2NC(=O)c2cccc(C(F)(F)F)c2Oc2ccc(F)cc2)CC1 [TCMDC-140951] | -16.31
43 | CCCc1ccc(NC(=O)c2cccc(CN3CCCN(Cc4cccc(O)c4)CC3)c2)cc1 [TCMDC-135978] | 12.81
44 | Cc1ccc2nc(C)cc(NN=Cc3cccc(Cl)c3)c2c1 [TCMDC-142063] | 87.16
45 | O=C(Nc1cccc(CN2CCCN(Cc3cccc(O)c3)CC2)c1)c1ccc2ccccc2c1 [TCMDC-141855] | 21.81
46 | CN1CCN(c2nc(NCCc3ccc(O)cc3)nc(NCc3ccccc3-c3ccc(C(F)(F)F)cc3)n2)CC1 [TCMDC-138322] | -8.259

Row | SMILES | % Inhibition [%]
47 | COc1ccc(C(=O)O)cc1OCc1ccccc1 [TCMDC-125534] | 4.056
48 | Cc1noc(C)c1-c1cccc(CNCc2cccc(-c3cccc(-c4nc5cc(F)ccc5[nH]4)c3)c2)c1.O=C(O)C(F)(F)F [TCMDC-133064] | -20.89
49 | COc1cc(NC(=O)c2ccc(-c3ccc(C(C)=O)cc3)s2)ccc1OCCN1CCCC1 [TCMDC-138864] | -4.371
50 | Cc1c(F)cc(C(=O)NC2CC2)cc1-c1ccc2c(cnn2S(=O)(=O)c2cccs2)c1 [TCMDC-135215] | -11.35
51 | CC(C)(C)COC(=O)c1ccc(NC(=O)N[C@@H](Cc2ccc(O)cc2)C(=O)NC2CCN(Cc3ccc(O)cc3)C2)cc1 (some centres unmarked) [TCMDC-135356] | -84.6
52 | COc1cc(Cc2cnc(N)nc2N)cc(OCCCCCCC(=O)O)c1OC [TCMDC-137630] | -3.564
53 | Cc1ccc(-n2cc(CNCCCn3ccnc3)c(-c3cccc(C)c3)n2)cc1 [TCMDC-124630] | 80.81
54 | CCCn1cnc2cc(C(=O)Nc3ccc(-c4cccc(CN(C)C)c4)cc3)ccc2c1=O [TCMDC-132363] | 8.061
55 | CC1(C)N=C(N)N=C(N)N1c1cc(Cl)c(Cl)cc1Cl [TCMDC-124503] | -35.38
56 | CCNc1cc(C(=O)N[C@@H](Cc2ccccc2)[C@H](O)CNCc2cccc(-n3ccnc3)c2)cc(N2CCCC2=O)c1 [TCMDC-141686] | 34.28
57 | O=C(/C=C/c1ccc(Cl)c(Cl)c1)NC1CCC(N2CCC(c3c[nH]c4ccccc34)CC2)CC1 (centres unmarked) [TCMDC-139778] | -27.83
58 | Cc1cc(C2CCN(CCCCNC(=O)c3ccc(NC(=O)c4ccc(Cl)cc4)cc3)CC2)c(C)cc1OCc1ccccn1 [TCMDC-138306] | 24.78
59 | COc1ccc(CNCc2ccc(F)cc2)cc1-c1ccc(S(=O)(=O)NCCN2CCCC2)cc1 [TCMDC-132294] | 108.8
60 | COc1cccc(CCNCc2ccc(-c3cccc(CNC4CCCC4)c3)cc2)c1 [TCMDC-140493] | 66.56
61 | CCCCc1ccc(-c2nc(NC(=O)Nc3nc(-c4ccccc4)[nH]c3C(=O)OCC)c(C(=O)OCC)[nH]2)cc1 [TCMDC-138897] | -17.92
62 | O=C(Nc1ccc(-c2csc(-c3nc4ccccc4[nH]3)c2)cc1)Nc1ccc(Cl)c(Cl)c1 [TCMDC-133271] | -42.33
63 | Fc1ccc2nc(-c3ccc(-c4ccc(CN5CCN(CCN6CCOCC6)CC5)cc4)s3)[nH]c2c1 [TCMDC-133935] | 8.438
64 | Cc1cccc2[nH]c(-c3ccc(-c4ccc(CNCc5ccccc5)cc4)s3)nc12 [TCMDC-132709] | -2.299
65 | CN(C)c1ccc(Br)c(Br)c1 [TCMDC-137228] | -4.164
66 | COc1ccc(Nc2nc(N/N=C/c3ccc(O)cc3)nc(Nc3ccc([N+](=O)[O-])cc3)n2)cc1 [TCMDC-124127] | -40.32
67 | FC(F)(F)c1cccc(Nc2nc3ccccc3nc2Nc2cccc(C(F)(F)F)c2)c1 [TCMDC-124162] | 95.6
68 | O=C(Nc1ccc2c(c1)CCC2)c1ccc(N2CCN(c3ccncc3)CC2)cn1 [TCMDC-135155] | 0.5792
